# Over roughly 8,300 sequences, “log2 fold change of degron read counts, EGFP-low vs EGFP+ sorted cells (limma voom), compound-induced degradation” has its median near -1.1; the highest 2% begin near 3.2. What follows is part of a selection rich in the highest values, with near analogues and random picks from the rest.
# T1: CRBN, Q96SW2
# T1 chain: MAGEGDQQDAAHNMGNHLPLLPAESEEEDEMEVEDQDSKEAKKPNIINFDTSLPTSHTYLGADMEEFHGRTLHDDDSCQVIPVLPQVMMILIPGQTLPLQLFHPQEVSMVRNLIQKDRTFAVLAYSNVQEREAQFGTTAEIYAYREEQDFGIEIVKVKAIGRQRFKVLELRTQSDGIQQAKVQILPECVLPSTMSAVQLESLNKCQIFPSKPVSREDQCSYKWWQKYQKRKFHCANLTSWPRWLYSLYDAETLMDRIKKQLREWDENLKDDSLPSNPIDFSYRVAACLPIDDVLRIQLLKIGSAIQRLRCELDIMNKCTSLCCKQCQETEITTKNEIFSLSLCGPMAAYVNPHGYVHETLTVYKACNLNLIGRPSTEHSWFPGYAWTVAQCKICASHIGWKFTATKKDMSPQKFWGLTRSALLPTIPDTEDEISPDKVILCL
# Target: T1, CRBN, Q96SW2
# Assay: log2 fold change of degron read counts, EGFP-low vs EGFP+ sorted cells (limma voom), compound-induced degradation; higher = more compound-induced degradation of the degron-EGFP fusion; degrons are variants of IKZF1/3 zinc finger 2; compound dose not given here
# Conditions: Jurkat, 18 h
# [1] = compound: compound 19 (5-tert-butyl-thalidomide)
# [2] = compound: compound 22 (5-morpholino-thalidomide)
# [3] = compound: compound 33 (diphenyl IMiD analogue)
# 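Further: pooled lentiviral library of zinc finger degron-EGFP fusions in mCherry-positive Jurkat cells, FACS-sorted after compound exposure, with degron abundance counted by next-generation sequencing.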
Sequence,log2 fold change of degron read counts [1],log2 fold change of degron read counts [2],log2 fold change of degron read counts [3],log2 fold change of degron read counts (compound: thalidomide)
"FWCEICGHWFTQKGNLLRHIKL [46F_47W_49E_50I_52G_53H_54W_55F_67L_, Q9UKT9]",-1.25,-1.77,-1.42,-1.28
"FVCEICGAWFTQKGNLLRHIKL [46F_47V_49E_50I_52G_53A_54W_55F_67L_, Q9UKT9]",-1.2,-0.828,0.741,0.583
"FSCNICGASFTQKGNLLRHIKL [46F_47S_49N_50I_52G_53A_54S_55F_67L_, Q9UKT9]",1.66,1.77,1.15,0.544
"FCCPQCGAMFTQKGNLLRHIKL [46F_47C_49P_50Q_52G_53A_54M_55F_67L_, Q9UKT9]",-1.18,-1.69,0.335,-0.935
"LYCNQCGFVCTQKGNLLRHIKL [46L_47Y_49N_50Q_52G_53F_54V_55C_67L_, Q9UKT9]",-0.977,-0.96,-1.36,-1.76
"FHCNQCGAVFTQKGNLLRHIKL [46F_47H_49N_50Q_52G_53A_54V_55F_67L_, Q9UKT9]",-1.89,-2.19,-1.71,-2
"FDCNVCGATFTQKGNLLRHIKL [46F_47D_49N_50V_52G_53A_54T_55F_67L_, Q9UKT9]",-1.91,-2.32,-1.24,-1.1
"FECPICGHYFTQKGNLLRHIKL [46F_47E_49P_50I_52G_53H_54Y_55F_67L_, Q9UKT9]",-2.41,-2.69,-1.81,-1.2
"FECDVCGAWFTQKGNLLRHIKL [46F_47E_49D_50V_52G_53A_54W_55F_67L_, Q9UKT9]",-3.45,-3.71,-2.2,-2.52
"FACNICGAAFTQKGNLLRHIKL [46F_47A_49N_50I_52G_53A_54A_55F_67L_, Q9UKT9]",2.77,2.64,0.592,0.334
"FQCNICGAAFTQKGNLLRHIKL [46F_47Q_49N_50I_52G_53A_54A_55F_67L_, Q9UKT9]",1.01,2.28,1.53,3.39
"FYCNICGAAFTQKGNLLRHIKL [46F_47Y_49N_50I_52G_53A_54A_55F_67L_, Q9UKT9]",2.66,2.97,1.81,-0.259
"FWCNICGAAFTQKGNLLRHIKL [46F_47W_49N_50I_52G_53A_54A_55F_67L_, Q9UKT9]",2.29,3.32,1.66,0.348
"FRCNICGAAFTQKGNLLRHIKL [46F_47R_49N_50I_52G_53A_54A_55F_67L_, Q9UKT9]",1.09,1.5,1.96,1.32
"FECNICGAAFTQKGNLLRHIKL [46F_47E_49N_50I_52G_53A_54A_55F_67L_, Q9UKT9]",0.374,-0.891,1.05,2.1
"FCCEQCGANFTQKGNLLRHIKL [46F_47C_49E_50Q_52G_53A_54N_55F_67L_, Q9UKT9]",-1.5,-1.89,-0.599,-1.3

Sequence,log2 fold change of degron read counts [1],log2 fold change of degron read counts [2],log2 fold change of degron read counts [3],log2 fold change of degron read counts (compound: thalidomide)
"FHCPICGHPFTQKGNLLRHIKL [46F_47H_49P_50I_52G_53H_54P_55F_67L_, Q9UKT9]",0.356,-0.486,1.11,-0.0778
"LFCEICGFMCTQKGNLLRHIKL [46L_47F_49E_50I_52G_53F_54M_55C_67L_, Q9UKT9]",3.2,3.12,1.56,1.17
"FRCEICGRIFTQKGNLLRHIKL [46F_47R_49E_50I_52G_53R_54I_55F_67L_, Q9UKT9]",-2.12,-2.31,-0.593,-0.94
"FSCNQCGAVFTQKGNLLRHIKL [46F_47S_49N_50Q_52G_53A_54V_55F_67L_, Q9UKT9]",-1.79,-1.84,-0.0126,-1.8
"FMCEVCGAKFTQKGNLLRHIKL [46F_47M_49E_50V_52G_53A_54K_55F_67L_, Q9UKT9]",0.0707,-0.168,0.454,0.604
"FICEVCGAKFTQKGNLLRHIKL [46F_47I_49E_50V_52G_53A_54K_55F_67L_, Q9UKT9]",-0.59,2.35,0.972,2.68
"FDCEVCGAKFTQKGNLLRHIKL [46F_47D_49E_50V_52G_53A_54K_55F_67L_, Q9UKT9]",1.57,-0.744,-2.09,0.993
"FLCEVCGAKFTQKGNLLRHIKL [46F_47L_49E_50V_52G_53A_54K_55F_67L_, Q9UKT9]",0.27,-1.55,-0.283,1.49
"FECEVCGAKFTQKGNLLRHIKL [46F_47E_49E_50V_52G_53A_54K_55F_67L_, Q9UKT9]",0.451,-1.55,-0.965,2.59
"FGCEVCGAKFTQKGNLLRHIKL [46F_47G_49E_50V_52G_53A_54K_55F_67L_, Q9UKT9]",3.69,1.3,-1.12,1.16
"FKCEVCGAKFTQKGNLLRHIKL [46F_47K_49E_50V_52G_53A_54K_55F_67L_, Q9UKT9]",-1.41,-3.28,-3.54,-1.57
"FRCEVCGAKFTQKGNLLRHIKL [46F_47R_49E_50V_52G_53A_54K_55F_67L_, Q9UKT9]",-0.518,-0.4,0.471,1.09
"FWCEVCGAKFTQKGNLLRHIKL [46F_47W_49E_50V_52G_53A_54K_55F_67L_, Q9UKT9]",3.74,3.86,1.64,1.54
"FSCEVCGAKFTQKGNLLRHIKL [46F_47S_49E_50V_52G_53A_54K_55F_67L_, Q9UKT9]",3.08,1.75,-0.985,1.45
"FQCEVCGAKFTQKGNLLRHIKL [46F_47Q_49E_50V_52G_53A_54K_55F_67L_, Q9UKT9]",0.414,2.98,0.135,3.4
"FACEVCGAKFTQKGNLLRHIKL [46F_47A_49E_50V_52G_53A_54K_55F_67L_, Q9UKT9]",3.92,2.02,-1.57,0.889
